Screens (PubChem BioAssay)
This is a sample that favours compounds with a hit; in the whole collection about 3.5% have one here.
MITF primary – inhibitors of human MITF; O75030; AlphaScreen MITF homodimerization, bead proximity signal; inhibition, % at 2.6 µM; actives 0.91% (n = 650,000); in the data active = inhibition above about 50%;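 also: 0% = vehicle wells with protein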
GPR151 activ – human GPR151 activation | Q8TDV0 | PathHunter beta-arrestin GPR151 cells, luminescence | activation, % at 11.2 µM | actives 1% (n = 650,000); in the data active = activation above about 4.9%;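 also: 0% = median of compound wells and 100% = cells with positive control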
Target sequence (Q8TDV0 whole entry, looked up): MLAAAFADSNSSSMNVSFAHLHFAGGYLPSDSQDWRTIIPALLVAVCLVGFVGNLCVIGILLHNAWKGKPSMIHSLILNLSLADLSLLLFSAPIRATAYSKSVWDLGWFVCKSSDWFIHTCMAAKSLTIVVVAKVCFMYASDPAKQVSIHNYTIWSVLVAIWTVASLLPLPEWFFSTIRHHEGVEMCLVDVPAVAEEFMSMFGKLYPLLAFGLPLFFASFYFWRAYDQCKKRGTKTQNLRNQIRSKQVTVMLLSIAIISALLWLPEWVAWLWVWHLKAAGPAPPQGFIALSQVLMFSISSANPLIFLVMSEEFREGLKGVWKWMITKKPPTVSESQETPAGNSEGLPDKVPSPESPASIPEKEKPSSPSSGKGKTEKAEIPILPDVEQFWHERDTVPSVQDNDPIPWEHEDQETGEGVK
FBW7 activator – activators of human E3 ligase FBW7. Q969H0. AlphaScreen FBW7–phospho-cyclin E peptide binding, activator screen. normalized activity (activation), % at 26.1 µM. actives 0.13% (n = 650,000); in the data active = normalized activity above about 1.9%;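 also: purified mutant Fbw7 with reduced substrate affinity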
TEAD-YAP inh – TEAD-YAP interaction inhibition; HEK-TIYL cells, TEAD-Gal4/YAP UAS-luciferase luminescence; actives 1.4% (n = 640,000); AID 1259422; inhibition, % at 9.12 µM; in the data active = inhibition above about 32%;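 also: 0% = median of test compound wells and 100% = reference inhibitor wells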
Active calls of the source: *.

SMILES	MITF primary	GPR151 activ	FBW7 activator	TEAD-YAP inh
CCC1SC(CC)C(=O)N(CC(=O)Nc2cc(C)cc(C)c2)C1=O (stereo unspecified)	2	-1	0	6
Cc1cccn2cc(-c3ccc(NC(=O)C(C)(C)C)cc3)nc12	-13	-4	0	64*
COc1ccc(CCNSc2ccccc2[N+](=O)[O-])cc1OC	-2	0	0	1
COc1cccc(CCc2nc3c(OC)cc(-c4cn[nH]c4)cc3c(=O)[nH]2)c1	16	-1	1	36*
CC(C)(C)c1cc(-c2nc3ccccc3[nH]2)n[nH]1	-2	-10	0	96*
OCCNc1nc(Nc2ccc(-n3ccnc3)cc2)nc2c1ncn2-c1ccccc1	8	0	0	42*
CC(C)(C)n1ncc2c(=O)n(CC(=O)Nc3ccc(F)cc3)cnc21	9	1	0	12
CCOc1cccc(OCCOCCNCCCOC)c1	23	-2	0	-15
Cc1ccccc1OCC(=O)Nc1ncc(Cc2ccc(F)cc2)s1	-6	-1	0	51*
Cc1ccnc(NC(c2ccc(C(C)C)cc2)c2ccc3cccnc3c2O)c1 (stereo unspecified)	4	0	0	53*
CCOc1ccc(C(=O)COC(=O)c2ccccc2[N+](=O)[O-])cc1	5	-1	1	-1
O=[N+]([O-])c1ccc(F)c(NC2=NCCCCC2)c1	-10	2	0	4
Nc1c(S(=O)(=O)O)cc2c3c(cccc13)C(=O)N(CCO)C2=O	72*	2	0	-2
CCN(CC)C(=O)c1cn(CCC#N)nc1-c1ccc(F)cc1	10	-1	2.1*	-4
CCc1ccc(NC(=O)C2=C(C)NC(=O)NC2c2ccc(OC)c(O)c2)cc1 (stereo unspecified)	-3	-1	0	-7
O=[N+]([O-])c1ccc(Sc2nnnn2-c2ccccc2)c(Cl)c1	21	0	0	34*
CC(=O)N(C1=C(N2CCN(C)CC2)C(=O)c2ccccc2C1=O)c1cccc(F)c1	-2	-2	0	88*
CCCCCCc1ccc(C2=N/C(=C\c3ccc(N(C)C)cc3)C(=O)O2)cc1	-2	1	0	-3
Cc1cc(C)c2c(N)c(-c3nc4ccccc4[nH]3)sc2n1	-4	-4	0	-42
Cc1c(C(=O)NCc2ccccc2Cl)oc2ccc(S(=O)(=O)N3CCOCC3)cc12	4	2	2.4*	-1
CCN(CC)S(=O)(=O)c1cccc(C(=O)Oc2cccc(NC(=O)c3ccc(OC)cc3)c2)c1	-4	-2	0	66*
O=C(NCCOc1ccc(Cl)cc1)c1ccco1	18	0	2.3*	-5
O=C1CCCC2=C1C(c1ccc(Cl)cc1)NC(=S)N2 (stereo unspecified)	6	2	0	17
COc1cc(CC(=O)OCC(=O)c2ccc(Br)cc2)cc(OC)c1OC	1	1	0	59*
CCCn1cc(SCC(=O)Nc2ccccc2)c2ccccc21	-6	0	0	9
SMILES	MITF primary	GPR151 activ	FBW7 activator	TEAD-YAP inh
CCCCCc1ccc(-c2ccc(C(=O)Oc3ccc(CC)cc3)cc2)nc1	0	-1	0	8
COc1ccc2c(c1)-c1c(ssc1=S)C(C)(C)N2C(=O)CSc1nnc(C)s1	19	-1	0	34*
CC(C)n1cnc2c(NCCc3ccc(O)cc3)nc(-c3ccc(C(N)=O)cc3)nc21	15	-1	0	52*
COc1cccc2oc(-c3ccccc3)cc(=O)c12	12	-11	0	60*
Cc1nnc(SCC(=O)N2c3cc(C)c(C)cc3-c3c(ssc3=S)C2(C)C)s1	17	0	0	3
COc1cc(S(=O)(=O)NCc2ccccn2)ccc1Cl	2	2	0	37*
Cn1c(SCC(N)=O)nnc1-c1cnccn1	8	1	0	-4
Cc1cc(C)n(Cc2cccc(C(=O)N/N=C/c3ccc(O)cc3O)c2)n1	22	0	-1	18
Oc1ccccc1N=Nc1ccccc1O	72*	0	0	73*
O=C(Nc1cccc(C(F)(F)F)c1)c1nn2c(C(F)(F)F)cc(-c3ccccc3)nc2c1Cl	16	0	0	-6
Cc1cc(S(=O)(=O)N(C)C2CCCCC2)ccc1-n1cnnn1	4	-1	0	52*
O=S(=O)(c1ccc2c(c1)OCCO2)N1CCN(c2nc3ccccc3o2)CC1	-7	-1	0	0
COc1cc(C(=O)Nc2ccccc2C(=O)Nc2cccc(C(=O)O)c2)cc(OC)c1OC	1	0	0	1
CCCC[n+]1ccccc1/C=C1\Sc2ccccc2N1CC	3	0	0	89*
Cc1ccc(C(C)C)c(OCC(=O)N/N=C/c2ccc(O)c(O)c2)c1	0	1	0	47*
O=C(Nc1ccc(Cc2ccncc2)cc1)c1ccc(Oc2ccc(C(=O)Nc3ccc(Cc4ccncc4)cc3)cc2)cc1	6	0	0	62*
Cc1ccc(-c2nsc(=O)o2)s1	-6	0	0	1
CCOC(=O)c1ccc(NC(=O)CC23CC4CC(CC(C4)C2)C3)cc1	10	-1	0	69*
COc1ccc(-c2cc3ccccc3oc2=O)cc1N	4	-1	0	33*
O=C(COc1ccc(Cl)cc1Cl)Nc1cccc(C(=O)O)c1	-14	-7	0	97*
COc1ccc(C2CC(=O)C3=C(C2)NC(C)=C(C(=O)OCc2ccccc2)C3c2cccc([N+](=O)[O-])c2)cc1 (stereo unspecified)	1	1	0	59*
CCN(CC)CCCNCC(=O)Nc1cc(C)on1	1	-2	1	8
COc1ccc(CCNC(=O)C(=O)NCc2ccco2)cc1	13	1	1	34*
COc1cc(C(=O)N/N=C(\C)c2ccc(N)cc2)cc(OC)c1OC	-14	0	0	49*
Cc1cc(C)n(-c2nnc(C)n2/N=C/c2ccc(Br)cc2)n1	0	1	0	-2
SMILES	MITF primary	GPR151 activ	FBW7 activator	TEAD-YAP inh
COc1ccc(C2CC(=O)C3=C(C2)NC(C)=C(C(=O)OC2CCCCC2)C3c2cccc([N+](=O)[O-])c2)cc1OC (stereo unspecified)	11	-1	0	35*
COc1cc(/C=N/n2cnnc2)ccc1OCc1cccc(C(=O)O)c1	37	-7	0	78*
C=C(C)Cn1c(N/N=C(\C)c2ccccc2O)nc2c1c(=O)[nH]c(=O)n2C	45	1	0	1
Nc1cccc2c1C(=O)N(c1ccc3ccccc3c1)C2=O	1	0	2.4*	-54
Cc1cccn2c(=O)c3cc(C(=O)NCc4cccnc4)c(=N)n(Cc4ccco4)c3nc12	5	0	0	-1
CC(c1nccs1)N1C(=O)c2cccc(N3CCN(CC4CCCCC4)CC3)c2C1=O (stereo unspecified)	5	-1	0	2
O=C1[C@@H]2C[C@H](NCc3sc4ccccc4c3Cl)CN2C(=O)[C@@H]2CCCN12	2	-2	0	39*
CC(=O)N1CCc2cc(Br)cc(S(=O)(=O)N3CC(C)CC(C)C3)c21 (stereo unspecified)	11	-1	0	4
CNc1nc(Nc2ccc(OC)cc2)c2nccnc2n1	17	-1	2.9*	5
CCCc1nnc(NC(=O)NCN2C(=O)C3C4C=CC(C4)C3C2=O)s1 (stereo unspecified)	-7	2	0	6
